The source of these data is PubChem BioAssay (Tox21).

Records with an inconclusive call do not appear. Calls of active or inactive are those of the source. Unless noted, calls follow the shape of the dose curve; as a rule, active = well fitted curve in the direction sought with a large enough effect in the repeat runs; inconclusive = weak or mixed curves; inactive = no such curve, though single readings can be large; an effect the other way counts as inactive or inconclusive.

A short description of test [1]: qHTS assay to identify small molecule agonists of the vitamin D receptor (VDR) signaling pathway - cell viability counter screen (AID 743224). Also: nearly all actives have a fitted effect of over 50% in size. Also: potency is read from the fitted curve at half-maximal effect. An outline of the steps: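 Counter screen for cytotoxicity: VDR-bla cells at 2,000 cells/well, 16 h compound exposure, then CellTiter-Glo luminescence after the beta-lactamase measurement.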
(In general: qHTS replaces the single test concentration by a dilution series.)

Test [2] is described as follows: qHTS assay to identify small molecule antagonists of the vitamin D receptor (VDR) signaling pathway - cell viability counter screen (AID 743225). Also: nearly all actives have a fitted effect of over 50% in size. Also: potency is read from the fitted curve at half-maximal effect. An outline of the steps:
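Cytotoxicity toward the VDR-bla HEK 293T line was scored by ATP-based CellTiter-Glo luminescence, read in the wells already used for the beta-lactamase readout after 16 h compound treatment under 3 nM 1-alpha,25-dihydroxyvitamin D3 stimulation.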

Test [3] is described as follows: qHTS assay to identify small molecule agonists of the NFkB signaling pathway - cell viability counter screen (AID 1159515; calls by dose curve; also: nearly all actives have a fitted effect of over 55% in size; also: potency is read from the fitted curve at half-maximal effect). An outline of the steps:
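Counter screen run alongside the NFkB-bla agonist assay: ME-180 reporter cells exposed to compounds for 5 hr, then lysed with CellTiter-Glo in the same wells. Luminescence, read after 30 min, reflects viable cells.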

Test [4] is described as follows: qHTS assay to identify small molecule agonists of the endoplasmic reticulum stress response signaling pathway - cell viability counter screen (AID 1159517; calls by dose curve; also: nearly all actives have a fitted effect of over 50% in size; also: potency is read from the fitted curve at half-maximal effect). An outline of the steps:
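ESRE-bla HeLa cells (1,500/well) were plated overnight at 37 C and exposed to compounds for 5 hr. After the 2 hr beta-lactamase substrate read, CellTiter-Glo went into the same wells, and luminescence was read after 30 min at room temperature.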

Test [5] can be described thus: qHTS assay to identify small molecule antagonists of the retinoid-related orphan receptor gamma (ROR-gamma) signaling pathway - cell viability counter screen (AID 1159520). Also: nearly all actives have a fitted effect of over 50% in size. Also: potency is read from the fitted curve at half-maximal effect. An outline of the steps:
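Cytotoxicity was read from cellular ATP (CellTiter-Glo luminescence) after 16 hr at 37 C with 1 uM doxycycline induction. The inducer was added 2 hr after compound transfer to Tet-on ROR gamma CHO cells.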

The target in test [6] is Nuclear receptor ROR-gamma (Homo sapiens) (UniProt P51449). As to the kind of experiment: qHTS assay to identify small molecule antagonists of the retinoid-related orphan receptor gamma (ROR-gamma) signaling pathway (AID 1159521; also: nearly all actives have a fitted effect of over 50% in size; also: potency is read from the fitted curve at half-maximal effect). An outline of the steps:
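Readout: ONE-Glo luciferase luminescence, 30 min at room temperature. System: Tet-on RORγ CHO, RORE-LUC. Sequence: compound 2 h, doxycycline 1 uM final, 16 h at 37 C.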

Test [7] in a line: qHTS assay to identify small molecule agonists of the AP-1 signaling pathway - cell viability counter screen (AID 1159525; calls by dose curve; also: nearly all actives have a fitted effect of over 55% in size; also: potency is read from the fitted curve at half-maximal effect). Summed up:
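Intracellular ATP by Cell Titer Glo luminescence (30 min, RT) in the same ME-180 AP-1-bla wells after the 5 h compound exposure at 37 °C. Normalised to tetra n-octyl ammonium bromide and DMSO controls.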

Test [8] addresses Retinoic acid receptor RXR-alpha (Homo sapiens) (UniProt P19793). As to the kind of experiment: qHTS assay to identify small molecule agonists of the RXR signaling pathway (AID 1159527; calls by dose curve; also: nearly all actives have a fitted effect of over 35% in size). An outline of the steps:
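Reporter activation is measured as beta-lactamase activity via FRET substrate cleavage (emission 460/530 nm) in HEK 293T cells expressing an RXR-alpha-driven bla construct, following 16 hr compound exposure at 37 C.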

A short description of test [9]: qHTS assay to identify small molecule agonists of the RXR signaling pathway - cell viability counter screen (AID 1159529). Also: nearly all actives have a fitted effect of over 50% in size. Also: potency is read from the fitted curve at half-maximal effect. An outline of the steps: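 Tox21 10K compounds were tested for cytotoxicity against GeneBLAzer RXR-alpha HEK 293T cells grown in 2% charcoal-stripped FBS. Exposure lasted 16 hr at 37 C, 5% CO2; viability read by CellTiter-Glo luminescence.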
Test [10] in a line: qHTS assay to identify small molecule antagonists of the retinoid acid receptor (RAR) signaling pathway - cell viability counter screen (AID 1159551). Also: nearly all actives have a fitted effect of over 35% in size. Also: potency is read from the fitted curve at half-maximal effect. An outline of the steps: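 Measured by luminescent ATP detection, viability reflects C3RL4 cells treated 6 h at 37 C with test chemicals in the presence of 1 uM (final) retinol.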
Test [11] can be described thus: qHTS assay to identify small molecule antagonists of the retinoic acid receptor (RAR) signaling pathway (AID 1159552; also: nearly all actives have a fitted effect of over 50% in size; also: potency is read from the fitted curve at half-maximal effect). An outline of the steps: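 Overnight-plated C3RL4 reporter cells get compound, then retinol to 1 uM final; plates sit 6 hr at 37 C, 5% CO2. A luciferase reagent is added and light output recorded after 30 min at room temperature.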
Test [12] can be described thus: qHTS assay to identify small molecule agonists of the retinoic acid receptor (RAR) signaling pathway (AID 1159553). Also: potency is read from the fitted curve at half-maximal effect. Summed up:
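6 hr compound exposure (DMSO vehicle) of overnight-plated C3RL4 RARE-luc cells at 37 C; luminescence quantified after 30 min RT with luciferase reagent.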

Retinoic acid receptor RXR-alpha (Homo sapiens), sequence (P19793 whole entry, looked up): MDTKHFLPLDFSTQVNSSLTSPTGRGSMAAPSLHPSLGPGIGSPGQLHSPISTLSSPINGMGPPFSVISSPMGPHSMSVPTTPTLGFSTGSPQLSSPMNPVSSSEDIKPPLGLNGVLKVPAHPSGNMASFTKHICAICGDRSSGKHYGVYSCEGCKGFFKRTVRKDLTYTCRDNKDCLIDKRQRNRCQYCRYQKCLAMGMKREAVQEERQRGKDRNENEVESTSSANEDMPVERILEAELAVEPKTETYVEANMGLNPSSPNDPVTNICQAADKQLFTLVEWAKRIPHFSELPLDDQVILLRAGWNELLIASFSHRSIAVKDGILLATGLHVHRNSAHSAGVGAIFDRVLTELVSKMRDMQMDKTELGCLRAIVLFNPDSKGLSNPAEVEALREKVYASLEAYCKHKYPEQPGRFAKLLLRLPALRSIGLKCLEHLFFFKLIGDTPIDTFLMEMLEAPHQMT

With `CCCCN1CCCC[C@H]1C(=O)Nc1c(C)cccc1C`, the Potency entry in test [1], in test [2], in test [3], in [4], in test [5] and in test [6] was “inactive” throughout. In addition, the Potency result in test [7], in test [8], in test [9], in [10], in test [11] and in test [12] was “inactive” each time.
Turning to `CCCCCCCCCCCCCCCCCC[N+](C)(C)C`, the Potency in test [1] is 24.6 µM (active); in test [2] it was 3.9 µM (active); in test [3] it was 55.1 µM (active); in test [4], 49.1 µM (active); in test [5], 54.6 µM (active); in test [6], 6.13 µM (active). Moreover, the Potency in test [7] is 49.1 µM (active); in test [9] it was 24.6 µM (active); in [11], 54.6 µM (active).
Regarding `CCCCCCCCCCCCc1ccc(O)cc1`, the Potency was 12.3 µM (active) in test [1]; 17.4 µM (active) in [2]; 24.5 µM (active) in [3]; 21.9 µM (active) in [4]; 30.6 µM (active) in test [5]; 24.3 µM (active) in [6]. Besides, the Potency in test [7] is 17.4 µM (active); in test [9], 13.8 µM (active); in test [10], 61.1 µM (active); in test [11] it was 48.6 µM (active).
Consider `Oc1cc2ccccc2c2ccccc12`, for which the Potency in [1] is 2.45 µM (active); in test [2], 4.36 µM (active); in [3], 4.9 µM (active); in [4], 11 µM (active); in test [5] it was 17.2 µM (active); in [6], 12.2 µM (active). In addition, the Potency in test [7] was 11 µM (active); in test [9] it was 4.9 µM (active); in [10] it was 27.3 µM (active); in test [11], 13.7 µM (active).
`CCCC(c1cc(C(C)(C)C)c(O)cc1C)c1cc(C(C)(C)C)c(O)cc1C`: the Potency in test [1] was 7.86 µM (active); in test [2], 14 µM (active); in test [3] it was 11.1 µM (active); in [4], 22.1 µM (active); in test [5], 15.5 µM (active); in test [6], 13.9 µM (active). Besides, the Potency in test [7] was 7 µM (active); in test [9], 11.1 µM (active); in test [10], 27.6 µM (active); in test [11] it was 27.6 µM (active).
For the molecule `Cc1[nH]nc2c1N=C(c1ccccc1Cl)c1cc([N+](=O)[O-])ccc1N2`, the Potency in [1] was 5.49 µM (active); in [2], 21.9 µM (active); in test [4], 43.6 µM (active); in test [5], 54.5 µM (active); in test [6] it was 21.7 µM (active); in test [7], 30.9 µM (active). For the same molecule, the Potency is 34.7 µM (active) in test [9], 43.3 µM (active) in [10] and 30.6 µM (active) in [11]. For the same molecule, the Potency entry in test [3] was “inactive”.
As to `O=S1(=O)CC(Cl)(Cl)C(Cl)(Cl)C1`, the Potency in [1] is 2.19 µM (active); in [2] it was 4.36 µM (active); in [3], 5.49 µM (active); in test [4], 4.9 µM (active); in test [5], 6.11 µM (active); in [6], 2.17 µM (active). Besides, the figures for the Potency in test [7], in test [9] and in test [10] were 4.9 µM (active), 4.36 µM (active) and 15.4 µM (active), respectively.
In the case of `CCCC/C=C/CCCCO`, the Potency result in test [1], in [2], in test [3], in [4], in test [5] and in test [6] was “inactive” in each case. The Potency entry in test [7], in test [9] and in test [10] was “inactive” throughout.
On to `CSc1ccc(/C=C2/C(C)=C(CC(=O)O)c3cc(F)ccc32)cc1`, for which the Potency result in test [2], in test [3], in test [4], in test [5], in [6] and in test [7] was “inactive” each time. Besides, the Potency entry in test [9], in [10], in test [11] and in [12] was “inactive” in each case.
On to `COc1cc(-c2ccc(N=C=O)c(OC)c2)ccc1N=C=O`, for which the Potency result in test [1], in test [2], in test [3], in test [4], in [5] and in test [6] was “inactive” each time. Besides, the Potency result in [7], in [8], in test [9], in test [10], in test [11] and in test [12] was “inactive” each time.
`O=C(OCC(COC(=O)c1ccccc1)(COC(=O)c1ccccc1)COC(=O)c1ccccc1)c1ccccc1`: the Potency result in [1], in test [3], in test [4], in test [5], in test [6] and in [7] was “inactive” throughout. The Potency result in [8], in test [9], in test [10], in [11] and in test [12] was “inactive” each time.
For the molecule `CCc1cc(SCc2sc(-c3ccc(C(F)(F)F)cc3)nc2CN2CCN(c3ccc(OC)cc3)CC2)ccc1OCC(=O)O`, the Potency in test [1] was 19.5 µM (active); in test [2], 7.76 µM (active); in test [3] it was 43.6 µM (active); in [4], 54.9 µM (active); in test [5], 30.6 µM (active); in test [6], 13.7 µM (active). For the same molecule, the Potency in [7] was 43.6 µM (active); in test [9], 3.89 µM (active); in [11], 61.1 µM (active). Moreover, the Potency result in [10] was “inactive”.
On to `Cc1nc(-c2ccc3c(c2)CCN(CCC2CCC(NC(=O)/C=C/c4ccc(F)cc4)CC2)CC3)no1` (centres undefined), for which the Potency result in test [2], in [3], in test [4], in [7], in test [9] and in [10] was “inactive” each time. The values for the Potency in test [5] and in test [6] were 15.4 µM (active) and 1.94 µM (active), respectively.
Turning to `NNc1nc(-c2ccc([N+](=O)[O-])cc2)cs1`, the Potency entry in test [3], in [4], in test [7], in test [9] and in test [11] was “inactive” in each case. The Potency in test [5] was 30.6 µM (active); in test [6] it was 10.9 µM (active); in test [10], 43.3 µM (active); in [12] it was 54.5 µM (active).
For `CC(C)(C)C(=O)OCOC(=O)C1N2C(=O)CC2S(=O)(=O)C1(C)C` (centres undefined), the Potency result in test [1], in test [2], in test [3], in [4], in test [5] and in test [6] was “inactive” in each case. Moreover, the Potency result in [7], in [9], in test [10], in test [11] and in [12] was “inactive” in each case.
As to `N=C1N=C(N)c2ccccc21`, the Potency entry in [1], in test [2], in test [3], in test [7], in test [8] and in [9] was “inactive” in each case. Moreover, the Potency was 21.9 µM (active) in [4], 43.3 µM (active) in [5] and 48.6 µM (active) in test [6].
